Measurements taken from PubChem BioAssay AID1159580 (chemical genetic matrix, 2015).
“And” between values parts separate entries of the source, which are not always exact repeats. Equal values may be shown once. In all, about 5,500 compounds went through this assay and about 2,000 (36%) were called active. Not shown: some 18% with an inconclusive outcome. Cut-off read from the data, not from the text of the source: active = normalized growth mostly below about 0.91 (no sharp cut-off); inconclusive = no clear call, values can overlap the other calls; inactive = mostly above about 0.92. This is one part of the list.

Test: chemical genetic growth profiling, strain panel (AID 1159580);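 note: tested at 20 µM; growth read once vehicle control cultures reached saturation at 30 °C; 1 = growth at the plate median or of vehicle wells; lower values mean less growth of the strain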
Settings: S. cerevisiae deletion strains, growth OD

Measured: normalized growth

COc1cc2c(cc1OC)C1Cc3ccc(OC)c(OC)c3CN1CC2 (stereo unspecified)
inactive: locus YAL021C, strain ccr4, hits give low values 0.983 | locus YAL026C, strain drs2, hits give low values 0.972 | locus YAL030W, strain snc1, hits give low values 0.983 | locus YBL061C, strain skt5, hits give low values 0.976 | locus YBR009C, strain hhf1, hits give low values 0.972 | locus YBR021W, strain FUR4, hits give low values 0.981 | locus YBR023C, strain chs3, hits give low values 0.968 | locus YBR171W, strain sec66, hits give low values 0.965 | locus YBR229C, strain ROT2, hits give low values 0.985 | locus YBR231C, strain swc5, hits give low values 0.983 | locus YBR279W, strain paf1, hits give low values 0.983 | locus YCL011C, strain gbp2, hits give low values 0.985 | locus YCL016C, strain dcc1, hits give low values 0.999 | locus YCL029C, strain bik1, hits give low values 0.998 | locus YCL061C, strain MRC1, hits give low values 0.983 | locus YCL069W, strain vba3, hits give low values 0.955 | locus YCR088W, strain abp1, hits give low values 0.979 | locus YDL005C, strain med2, hits give low values 0.974 | locus YDL035C, strain GPR1, hits give low values 1 | locus YDL040C, strain nat1, hits give low values 0.987 | locus YDL074C, strain BRE1, hits give low values 0.989 | locus YDL101C, strain DUN1, hits give low values 1 | locus YDL134C, strain PPH21, hits give low values 1.03 | locus YDL185W, strain tfp1, hits give low values 0.984 | locus YDL192W, strain arf1, hits give low values 0.991 | locus YDR001C, strain nth1, hits give low values 0.984 | locus YDR069C, strain doa4, hits give low values 0.972 | locus YDR101C, strain arx1, hits give low values 0.988 | locus YDR137W, strain rgp1, hits give low values 0.967 | locus YDR159W, strain sac3, hits give low values 0.972 | locus YDR162C, strain NBP2, hits give low values 1.06 | locus YDR195W, strain ref2 0.955 | locus YDR297W, strain sur2, hits give low values 0.975 | locus YDR318W, strain mcm21, hits give low values 1 | locus YDR334W, strain swr1, hits give low values 0.965 | locus YDR335W, strain msn5, hits give low values 0.97 | locus YDR388W, hits give low values 0.985 | locus YDR392W, strain spt3, hits give low values 0.982 | locus YDR502C, strain sam2, hits give low values 1 | locus YEL003W, strain gim4, hits give low values 0.978 | locus YEL037C, strain rad23, hits give low values 0.982 | locus YEL061C, strain CIN8 (second series), hits give low values 0.95 | locus YEL061C, strain CIN8, hits give low values 1.02 | locus YER015W, strain faa2, hits give low values 0.984 | locus YER016W, strain bim1, hits give low values 0.97 | locus YER110C, hits give low values 0.982 | locus YER111C, strain swi4, hits give low values 0.973 | locus YER155C, strain BEM2 (second series), hits give low values 0.972 | locus YER155C, strain BEM2, hits give low values 0.988 | locus YER167W, strain BCK2, hits give low values 0.998 | locus YFR010W, strain ubp6, hits give low values 0.96 | locus YGL078C, strain dbp3, hits give low values 0.985 | locus YGL086W, strain mad1, hits give low values 0.955 | locus YGL167C, strain pmr1, hits give low values 0.978 | locus YGL173C, strain kem1, hits give low values 0.987 | locus YGL227W, strain vid30, hits give low values 0.979 | locus YGL240W, strain doc1, hits give low values 0.973 | locus YGL248W, strain PDE1, hits give low values 1.03 | locus YGL253W, strain hxk2, hits give low values 0.97 | locus YGR135W, strain pre9, hits give low values 1.01 | locus YGR252W, strain gcn5, hits give low values 1.01 | locus YHR013C, strain ard1, hits give low values 0.977 | locus YHR027C, strain rpn1, hits give low values 1 | locus YHR030C, strain SLT2, hits give low values 0.996 and 0.965 | locus YHR079C, strain IRE1 (second series), hits give low values 0.995 | locus YHR079C, strain IRE1, hits give low values 0.979 | locus YHR094C, strain hxt1, hits give low values 0.978 | locus YHR129C, strain ARP1, hits give low values 1 | locus YHR142W, strain chs7, hits give low values 0.976 | locus YHR200W, strain rpn10, hits give low values 0.992 | locus YIL066C, strain RNR3, hits give low values 1.02 | locus YIL073C, strain SPO22, hits give low values 1.05 | locus YIL125W, strain kgd1, hits give low values 1 | locus YIR030C, strain dcg1, hits give low values 0.987 | locus YJL092W, strain hpr5, hits give low values 0.952 | locus YJL095W, strain BCK1 (second series), hits give low values 0.975 | locus YJL095W, strain BCK1, hits give low values 1.04 and 0.988 | locus YJL115W, strain asf1, hits give low values 0.967 | locus YJL129C, strain trk1, hits give low values 0.956 | locus YJL134W, strain LCB3, hits give low values 0.983 | locus YJL154C, strain vps35, hits give low values 0.981 | locus YJL164C, strain tpk1, hits give low values 0.99 | locus YJL166W, strain qcr8, hits give low values 0.99 | locus YJL168C, strain set2, hits give low values 0.989 | locus YJL187C, strain SWE1 (second series), hits give low values 1.01 | locus YJR043C, strain POL32, hits give low values 1.01
